This note sets out measurements from the supplement of paper PMC10681739.

The assay deals with T1, ETS1 (UniProt P14921).
T1 sequence: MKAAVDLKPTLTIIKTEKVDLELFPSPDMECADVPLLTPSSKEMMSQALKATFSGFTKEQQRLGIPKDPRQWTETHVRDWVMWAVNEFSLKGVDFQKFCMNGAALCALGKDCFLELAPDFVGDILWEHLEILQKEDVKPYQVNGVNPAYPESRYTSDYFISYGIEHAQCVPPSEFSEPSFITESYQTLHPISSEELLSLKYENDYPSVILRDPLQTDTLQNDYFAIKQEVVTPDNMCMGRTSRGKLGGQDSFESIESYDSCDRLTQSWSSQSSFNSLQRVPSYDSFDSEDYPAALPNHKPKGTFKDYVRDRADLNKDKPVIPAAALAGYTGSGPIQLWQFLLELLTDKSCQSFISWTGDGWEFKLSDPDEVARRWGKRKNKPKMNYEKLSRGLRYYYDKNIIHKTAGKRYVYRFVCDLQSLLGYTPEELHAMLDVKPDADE
The experiment in a line: ETS1 binding intensity (PBM fluorescence) in presence of RUNX1, normalised to ETS1-only experiment (arbitrary fluorescence units); higher = stronger binding. Particulars: ETS1 concentration 1 nM; RUNX1 concentration 25 nM. The procedure: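 Cooperative genomic-context PBM: 36-bp genomic probes with neighbouring ETS1 and RUNX1 sites, double-stranded on Agilent 4x180k arrays. Full-length recombinant human ETS1 (1 nM) was incubated alone or with RUNX1 (25 nM) and detected with anti-ETS1 antibody plus Alexa488 secondary. Value is the median fluorescence intensity over 4 replicate spots; the ETS1+RUNX1 data were normalised to the ETS1-only data using probes without RUNX1 sites. The 36-bp variable region sits on the array probe with constant linker/primer flanks that are not printed.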
For GCTGGGGCAGGAAGCTTCTAGGCCACAGACAGGACG, the ETS1 binding intensity was 1360.

Regarding TGCATGTGCAGCAGAGGAAACCACAAGTTATTCCCT, the ETS1 binding intensity stood at 1560. Take CAGAGAAACAGGAAGAACAGTGGTTTCAACTGAAAT: the ETS1 binding intensity is 1310. Next, CCTCTCAACAGCATTTCCTGGTGGTCAGATATCTGA: 587; AGCGGATTCCGGACATAACAATCTACAGCGGTCTTA: 417; GGCTGGCCTAGGAACTTCCGCCACAAGTCCCGCCCC: 2220. GGCTTCCGGCGGGGTACCCTCCTCTGTGGGCGGGGC: the ETS1 binding intensity stood at 572. In the case of TGTTCAGGAACAGGAAATGAAACCCCGCAGCTTTGA it was 11300. In the case of TGTTGTAGGGGAAGTGGTGTGTGGTATTCCTGGGGA it was 1690; in that of CCGGGAGGGACGGAGGATGTGTGGTTCTGTCTCCTT, 553; in that of CCAACAGTACCCTTCCTCCCTTAACCACAAGACTGA, 2090.

Consider GTCGGAAGTGGCCGTGAGCCCAAGCCGCGGTCCCGG, for which the ETS1 binding intensity is 486. Next, GTGAGAGGAAGTGGGCGCTGGTTTAATGTGGTCAGC: 5410; CATCAAAAACAGAGGAAGCCACAGCAAATTGCTGCC: 418.

Consider ACAGGTTCAGGAAGCGGCCGTGGTTGTTAGTGGTGT, for which the ETS1 binding intensity was 639. In the case of CTGGGCTCGCCAGGCGGAAGTGGTTGGAGACTGCGT, the ETS1 binding intensity turned out to be 9090. Next, AGCCGCCACTTCCTGTCTCTGCGGGTGCATGCTCTT: 5990; GCGAGGAGACAACTTCCTTTTGTGGTCTGACCCTGG: 1590. In the case of ACAGGAAATGACTTAGGGAAAGTCCCAACCGCAATC it was 15700. Next, AACATCCTGTGTAAAGAGAATTGAATGTGGTTTTCT: 1360; GAAGCCCAACAGGATGCCGAGTAACCACCCACTGAA: 1120; GAGTCGCTTCCGCTCCCGCCCCGCTCTGTGGCGTAG: 1330.

With TTTATCATGAATGCAGGATGTGGGCAAACTCGCATC, the ETS1 binding intensity came out at 6100. Next, TAAACGTCAGCTTCCTTTGTGGCTTACCCTCCCGCC: 582; TGCCTCCTCGTCACAGGATGTGGTCGCTGCACCCTG: 16000; GAGAGAGGCAGGAAGTGTTGTGGTTATTGTTTGAGC: 24200. For the sequence ATGCCAAGGGACTTCCCTCCACAACCGCCCCCAGCT, the ETS1 binding intensity came to 529. CCAGACCCGGCGGAACTACCGTGCCCACAAGGCAGC: the ETS1 binding intensity was 564. Next, CCGCTTCCTTAGAGGTTAAGTGGTGGTGGTTCAGTT: 391. Next, GCAGGAAGACTAACACAAAACCATCAAACCACTCTG: 543. As for CGGGCCCGACGGAAACCATGTTTGTGGCTCGCAGCA, the ETS1 binding intensity is 699.

With GGCTTGATTGAACGAGGATGTGGTTCTTGGGTGGGA, the ETS1 binding intensity was 1770. In the case of TACAGGAACTTCCTGCGCGGCTGCTGTGGTTGCGAG, the ETS1 binding intensity came to 1350.

Take CAGAGAGCGGACTTCCGCGACGCGGGTAAGCCGGGC: the ETS1 binding intensity was determined as 368. Next, GAGCCGGAAGTGAAGGAGGGCTTGTGGGAGATGGAG: 3090; AAGAGGAAGTCCCAAATTGCTTTTTAACCACCAACA: 874. Next, GCACCACCGGAAGTAGGGCTCAACCACCGCTCATTT: 13400; CTGGGGATGTGTGACACTCAGAGAAACCACAAGGTG: 1390; GAATGACAGAAGCGGAAACCACATGAAAAAGGTGTT: 4230.

Regarding TATTCAGGCTTCCGGGTGATGTTTGTGGCCACCCGG, the ETS1 binding intensity stood at 5020.
